The record followed here is PubChem BioAssay AID652048 (National Center for Advancing Translational Sciences (NCATS), 2013).

Hit rate of the full screen: of about 410,000 compounds, about 2,400 (0.59%) were called active. Rule as the data show it: active = max activation above about 30%; inactive = the rest. This excerpt belongs to a sample that is enriched for actives.

Chain of D(3) dopamine receptor (Homo sapiens) (P35462 whole entry, looked up): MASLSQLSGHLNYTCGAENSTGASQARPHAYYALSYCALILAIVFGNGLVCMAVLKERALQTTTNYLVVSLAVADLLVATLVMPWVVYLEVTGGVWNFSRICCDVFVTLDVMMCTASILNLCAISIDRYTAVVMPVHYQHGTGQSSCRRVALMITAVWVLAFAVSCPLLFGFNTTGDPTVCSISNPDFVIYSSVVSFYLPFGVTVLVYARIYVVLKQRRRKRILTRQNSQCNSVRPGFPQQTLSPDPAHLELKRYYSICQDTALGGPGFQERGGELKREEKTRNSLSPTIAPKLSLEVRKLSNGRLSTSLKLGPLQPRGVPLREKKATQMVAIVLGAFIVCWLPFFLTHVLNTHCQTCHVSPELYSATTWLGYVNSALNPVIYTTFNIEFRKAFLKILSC

The experiment has as its target D(3) dopamine receptor (Homo sapiens) (UniProt P35462). Briefly: qHTS of D3 Dopamine Receptor Agonist: qHTS. Also: 0% is about no effect. The conditions noted are these: D3R DiscoveRx beta-arrestin cells, luminescence, 90 min; hits give high values. The text has this: D3 DARs represent a very important target for the treatment of several neuropsychiatric disorders. Indeed, one of the most promising therapeutic applications for the D3 DAR is in the area of addiction and related disorders. […] These findings have been observed with a number of addictive substances including cocaine, amphetamine, nicotine, and alcohol. […] Antagonism of the D3 DAR may also be therapeutic in the treatment of schizophrenia or psychosis. […] Since the D3 DAR is expressed in areas of the CNS associated with the control of mood and emotion, it has been hypothesized that selective antagonism of the D3 DAR may be effective in treating psychosis without inducing the motor side effects typically seen with D2 DAR antagonists.
This part of the project aims to discover novel agonist.
NIH Chemical Genomics Center [NCGC]
NIH Molecular Libraries Probe Centers Network [MLPCN]
Assay Submitter (PI): David Sibley, NINDS
Freshly passaged cells are plated in 1536 well white, solid bottom plates at a density of 1500 cells/well in 3microl of complete media. After an overnight incubation at 37 degrees C in 5% CO2, cells are loaded with 23nl of test compound from the compound library (as well as dopamine controls) using a 1536 pintool and incubated at 37 degrees C for 90 minutes. Two microliters of DiscoveRx reagent is then added to all cells, and they are incubated for an additional 30 - 60 minutes at room temperature. Following incubation, luminescence is measured on a ViewLux CCD-based luminometer reader using a 20 sec exposure time.
In general terms: Quantitative high-throughput screening tests each substance at several concentrations.
Consider `Cc1ccc(-n2c(SCC(=O)Nc3ncc(Cl)cc3Cl)nc3ccccc32)cc1`, for which the max activation was 39.8% (active).

Take `C/C=C/C=N/NC(=O)c1ccncc1`: the max activation is -12.6% (inactive).

With `COc1cc2ccccc2cc1C(=O)Nc1cccc(-c2nc3ccccc3o2)c1`, the max activation was 9.76% (inactive).

Turning to `Cc1cc(C)cc(NC(=O)CSc2nc(=O)n(CCN3CCOCC3)c3c2CCC3)c1`, the max activation is 0.821% (inactive).

Consider `CCOCCn1c(-c2ccccc2)nc2ccccc21`, for which the max activation was 65.4% (active).

As for `COc1cccc2c1cc1c(=O)n(CC(=O)N3CCN(c4ccccc4)CC3)nc(C)n12`, the max activation was 5.49% (inactive).

On to `Cc1ccc(Nc2ccc3cc(S(=O)(=O)N4CCCCC4)ccc3n2)cc1F`, for which the max activation is 3.49% (inactive).

Turning to `O=C(CSc1nc2c(c(=O)[nH]1)CN(Cc1ccc(F)cc1)CC2)Nc1ccccc1Cl`, the max activation was 6.55% (inactive).

Turning to `COc1ccc(C(=O)NC2CC2)cc1OC1CCN(C/C=C/c2ccccc2)CC1`, the max activation was -13.2% (inactive).

In the case of `CCc1ccc(S(=O)(=O)n2ccnc2)cc1`, the max activation was 8.12% (inactive).

In the case of `CN(C)c1ccnc(Oc2ccc(F)cc2)c1C#N`, the max activation was 2.14% (inactive).

In the case of `O=C(Cn1nnc(-c2ccccc2)n1)NC(=O)NC1CCCC1`, the max activation was 4.92% (inactive).

In the case of `COCCCNC(=O)CSc1nc2ccc(N3CCOCC3)cc2c(=O)n1CCc1ccccc1`, the max activation was -3.98% (inactive).

On to `CSc1nc(-c2ccco2)nn1C(=O)c1ccccc1Cl`, for which the max activation was 32.7% (active).

Turning to `CCOc1ccccc1CNC(=O)c1ccc(-n2c(C)cc3c2CCC(C)C3)cc1` (stereo not given), the max activation was -10.9% (inactive).

`O=C1CCC(=O)N(O)CCCCCNC(=O)CCC(=O)N(O)CCCCCNC(=O)CCC(=O)N(O)CCCCCN1`: the max activation was 65.3% (active).

Regarding `Cc1ccc(OC(=O)CSc2nnc(-c3cccs3)o2)cc1`, the max activation is 7.3% (inactive).

In the case of `COc1cc(NS(=O)(=O)c2ccc3c(c2)OCC(C(=O)N2CCCC2)O3)cc(OC)c1` (stereo not given), the max activation is 19.5% (inactive).

On to `CCc1ccc(S(=O)(=O)c2nnn3c2nc(N2CCN(CC)CC2)c2sccc23)cc1`, for which the max activation was 5.12% (inactive).

On to `COc1cccc2cc(-c3nc(Cl)c4c5c(sc4n3)CC(C)CC5)c(=O)oc12` (stereo not given), for which the max activation is 8.91% (inactive).

On to `C/C=C/C1=C(C(=O)O)N2C(=O)[C@@H](NC(=O)[C@H](N)c3ccc(O)cc3)[C@H]2SC1`, for which the max activation is -0.123% (inactive).

In the case of `Oc1c(C(c2ccccc2Cl)N2CCOCC2)sc2nc(-c3ccco3)nn12` (stereo not given), the max activation was -18% (inactive).

`COc1ccccc1C(=O)NC(CCSC)C(=O)N1CCN(C/C=C/c2ccccc2)CC1` (stereo not given): the max activation is -0.587% (inactive).

With `CC(O)COc1ccccc1` (stereo not given), the max activation was 8.58% (inactive).

In the case of `COc1cc(NS(=O)(=O)c2cccs2)cc(OC)c1`, the max activation was -2.4% (inactive).

Take `Cc1ccc(S(=O)(=O)N2CCCc3cc(NS(=O)(=O)c4cc(C)ccc4C)ccc32)cc1`: the max activation is 7.92% (inactive).

Consider `COc1cc(OC)cc(C(=O)NCC(=O)OCc2csc(-c3ccccc3)n2)c1`, for which the max activation is -7.01% (inactive).

Regarding `COC(=O)c1c(NC(=O)CCCOc2ccccc2)sc2c1CCC(C)C2` (stereo not given), the max activation is 4.8% (inactive).

As for `COc1ccc(N(Cc2ccc(N(C)C)cc2)C(=O)c2ccc(S(C)(=O)=O)cc2)cc1`, the max activation is -1.61% (inactive).

Turning to `Cc1cccc(OCC(O)CN2CCN(CCN3C(=O)c4cccc5cccc(c45)C3=O)CC2)c1C` (stereo not given), the max activation is -7.59% (inactive).

As to `Cc1nc(SCCOc2ccc(Cl)cc2)[nH]c(=O)c1Cc1ccccc1`, the max activation was 1.02% (inactive).

As for `COc1ccc(CCn2ccc(O)c(Cc3ccc(Cl)cc3Cl)c2=O)cc1OC`, the max activation is -10.8% (inactive).

Consider `Cc1ccc(CNC(=O)[C@@H](NC(=O)Cc2ccccc2)C(C)C)cc1`, for which the max activation was -1.46% (inactive).

Turning to `CCc1ccc(-n2c(SCc3cc(=O)n4cc(Br)ccc4n3)nc3[nH]ncc3c2=O)cc1`, the max activation is 18.2% (inactive).

Regarding `CCc1cccc(-n2nnc(-c3nsc(NC(=O)c4ccc(C)cc4)n3)c2C)c1`, the max activation is -11.9% (inactive).

Take `Cc1ccc(OCC(=O)Nc2ccc(OCc3cc(=O)n4c(C)csc4n3)cc2)cc1C`: the max activation is 4.15% (inactive).

On to `COc1cc(SC#N)ccc1N=Cc1c(C)[nH]n(-c2ccc(C)cc2)c1=O`, for which the max activation is 37.3% (active).

For `CSc1ccc(/C=N\NC(=O)COc2ccc(Cl)cc2Br)cc1`, the max activation is 32.8% (active).

Regarding `COc1ccc(-c2nc3cnccn3c2NC(C)(C)CC(C)(C)C)cc1O`, the max activation is 4.14% (inactive).

As for `C#C[C@]1(O)CC[C@H]2[C@@H]3CCC4=C/C(=N/O)CC[C@@H]4[C@H]3CC[C@@]21CC`, the max activation was 4.22% (inactive).

For the molecule `CO/N=C(/C(=O)N[C@@H]1C(=O)N2C(C(=O)O)=C(Cn3nnc(C)n3)CS[C@H]12)c1csc(N)n1`, the max activation was -4.25% (inactive).

In the case of `CCCCNc1c(-c2ccc(OC)c(Sc3ccc(OC)cc3)c2)nc2ccc(Cl)cn12`, the max activation was 44.7% (active).

In the case of `COc1ccc(CNC(=O)CCc2c(C)nn(-c3ccc(N4CCCC4)nn3)c2C)cc1`, the max activation is 9.29% (inactive).

`COC(=O)c1ccc(NC(=O)c2ccccc2NS(=O)(=O)c2ccccc2)cc1`: the max activation is 34.2% (active).

On to `Cc1cc(C)cc(C(=O)NCC(=O)OCC(=O)N2CCCCC2)c1`, for which the max activation is -0.844% (inactive).

Regarding `Cc1oc2c(F)c(F)c(F)c(F)c2c1S(=O)(=O)Nc1cccc(C(F)(F)F)c1`, the max activation is 39.8% (active).

In the case of `O=C(CC1C(=O)NCCN1C(=O)c1ccc([N+](=O)[O-])cc1)Nc1cccc(Cl)c1` (stereo not given), the max activation is 38.6% (active).

Turning to `CCN(C(=O)c1sc2cc(OC)ccc2c1Cl)c1ccccc1`, the max activation was -6.98% (inactive).

Regarding `CCOC(=O)c1cnc(SCC(=O)Nc2cccc(OC)c2)nc1N`, the max activation is 6.65% (inactive).

For the molecule `Cc1ccc(CN2CCC(CNC(=O)c3cnn(-c4ccccc4Cl)c3C3CCN(C(=O)OC(C)(C)C)CC3)CC2)cc1`, the max activation is -13.6% (inactive).

Turning to `COc1cc(Nc2nc(-c3ccc(OC)c(OC)c3)nc3ccccc23)cc(OC)c1`, the max activation was -6.69% (inactive).

With `CCOc1ccc(OCC)c(Nc2nc3ccccc3n3nnnc23)c1`, the max activation is 5.21% (inactive).

As for `COc1ccc(-c2csc(-c3c(N)c(C(=O)c4ccc(OC)c(OC)c4)n4ccccc34)n2)cc1`, the max activation was 4.7% (inactive).

Regarding `CC1CCCCN1CC(=O)N1CCCc2c1c(=O)oc1ccc(OCc3ccccc3)cc21` (stereo not given), the max activation is -16.2% (inactive).

Turning to `Cc1cc2nc(-c3ccc(NC(=O)c4cccnc4)cc3)oc2cc1C`, the max activation was 32.8% (active).
